This is a sample that favours compounds with a hit; in the whole collection about 19% have one here.
TGFb SMAD3 inh: qHTS for Inhibitors of TGF-b; HepG2 CAGA-GFP TGF-b/SMAD3 reporter, GFP fluorescence, 18 h; TGF-beta stimulated, 500 pg/mL final; Potency, µM (series often up to 46.1 µM), actives largely listed as inhibitors; 410,000 compounds, 1.2% hits; further: nearly all actives have a fitted effect of over 65% in size
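Per well, imaged GFP fluorescence of HEPG2 CAGA-GFP cells gives the signal; cells get compound, then TGF-beta (500 pg/mL final), 18 h at 37 degrees C; %Activity versus -TGF-beta and +DMSO controls.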
DT40 TDP1 CPT: qHTS for Inhibitors of human tyrosyl-DNA phosphodiesterase 1 (TDP1): qHTS in cells in presence of CPT. chicken DT40 Tdp1-/-;hTDP1 cells + 20 nM CPT, ATP luminescence, 48 h. 420,000 compounds, 12% hits. Potency, µM (series often up to 46.2 µM), hits mostly inhibitors; further: nearly all actives have a fitted effect of over 55% in size
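Chicken DT40 Tdp1-/- cells stably complemented with human TDP1 were seeded at 400 cells/well in medium containing 20 nM camptothecin, exposed to pin-transferred compounds, and grown at 37 °C for at least 48 hr. Viability was read as ATP luminescence.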
HepG2 viability: qHTS for Inhibitors of TGF-b: Cytotox Counterscreen. Potency, µM (top dose mostly 46.1 µM), hits mostly cytotoxic. 410,000 compounds, 0.76% hits. AID 588856, 2011. HepG2 CAGA-GFP viability, ATP luminescence, 18 h
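HepG2 CAGA-GFP cells (1000/well, DMEM with 1% FBS) received compound, then TGF-beta at 500 pg/mL final, and were incubated 18 hours at 37 degrees C. Viability was read by CellTiter-Glo luminescence. Media-only wells were set as complete cell-killing and DMSO as no toxicity.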
TDP1 block: qHTS Assay for Inhibitors of Tyrosyl-DNA Phosphodiesterase (TDP1); Tyrosyl-DNA phosphodiesterase 1 (Homo sapiens), Q9NUW8; recombinant TDP1, AlphaScreen DNA substrate cleavage; Potency, µM (series often up to 130 µM), actives largely listed as inhibitors; 350,000 compounds, 0.28% hits; further: nearly all actives have a fitted effect of over 40% in size
Target sequence (Q9NUW8 whole entry, looked up): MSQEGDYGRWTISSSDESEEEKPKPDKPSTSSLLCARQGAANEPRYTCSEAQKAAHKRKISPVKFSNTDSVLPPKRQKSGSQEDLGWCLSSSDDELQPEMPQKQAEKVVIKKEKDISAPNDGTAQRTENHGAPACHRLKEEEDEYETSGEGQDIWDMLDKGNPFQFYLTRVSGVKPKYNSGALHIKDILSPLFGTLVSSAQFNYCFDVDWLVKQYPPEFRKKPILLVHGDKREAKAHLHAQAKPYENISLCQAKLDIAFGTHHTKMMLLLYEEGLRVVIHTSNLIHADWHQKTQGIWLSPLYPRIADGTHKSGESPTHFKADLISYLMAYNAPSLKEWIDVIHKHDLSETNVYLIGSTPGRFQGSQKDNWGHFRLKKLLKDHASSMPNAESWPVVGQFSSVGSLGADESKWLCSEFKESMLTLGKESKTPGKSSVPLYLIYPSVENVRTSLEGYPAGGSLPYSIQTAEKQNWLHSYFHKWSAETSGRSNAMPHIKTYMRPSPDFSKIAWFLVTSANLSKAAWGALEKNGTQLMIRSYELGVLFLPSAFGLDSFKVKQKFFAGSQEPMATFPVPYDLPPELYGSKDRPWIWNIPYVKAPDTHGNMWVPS
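Recombinant E. coli-expressed Tdp1 (1 nM) preincubated with compound 15 min at RT, then 5'-biotin/3'-phosphotyrosine-FITC DNA substrate (15 nM) added for 5 min. AlphaScreen beads (10 ug/ml) added, 10 min RT; tyrosine-FITC cleavage read as signal loss.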
TDP1 cell noCPT: qHTS for Inhibitors of human tyrosyl-DNA phosphodiesterase 1 (TDP1): qHTS in cells in absence of CPT; DT40 Tdp1-/- hTDP1 cells, no CPT, ATP luminescence, 48 h; Potency, µM (top dose mostly 46.2 µM), most hits filed as inhibitors; 420,000 compounds, 15% hits; further: nearly all actives have a fitted effect of over 55% in size
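A cellular qHTS used chicken DT40 cells lacking endogenous Tdp1 but carrying stably transfected human TDP1. Compounds were applied without camptothecin, and cell growth kinetics were judged by ATP-dependent luminescence after ≥48 hr.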
IL1B secr inh: qHTS for Inhibitors of Inflammasome Signaling: IL-1-beta AlphaLISA Primary Screen | THP-1 LPS/ATP IL-1B secretion, AlphaLISA, 16 h; active compounds read low | 360,000 compounds, 4.7% hits | activity change, % at 57.5 µM; in the data active means activity change below about -50%; inconclusive means mostly about -30% to -49%
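Secreted IL-1B measured by AlphaLISA bead assay after 16 h compound exposure of THP-1 cells; compounds (final up to 57.5 uM) added 1 h before LPS (250 ng/mL) and ATP (1.25 mM) stimulation; lower signal means less secretion.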
Hits are given with their value; . = inactive; ? = inconclusive; / = no result given. Unless noted, the call rests on the fitted dose curve; in most records, active means well fitted curve in the direction sought with a large enough effect; inconclusive means small, poorly fitted or top-dose-only effect, or another doubt; inactive means no such curve, though single readings can be large; an effect the other way counts as inactive or inconclusive.

SMILES	TGFb SMAD3 inh	DT40 TDP1 CPT	HepG2 viability	TDP1 block	TDP1 cell noCPT	IL1B secr inh
COCCCn1c(SCC(=O)Nc2ccc(C(C)=O)cc2)nc2ccccc2c1=O	.	?	.	.	20.6µM	.
COCCCNC(=O)c1c(N)n(/N=C/c2ccccn2)c2nc3ccccc3nc12	.	10.3µM	.	.	10.3µM	?
Cn1nc(C(C)(C)C)cc1C(=O)N1CCCCC1c1cc(C(=O)NCc2ccc(F)cc2)no1 (configuration not stated)	?	21µM	.	/	13µM	.
Cc1ccc(CC(NC(=O)c2ccc(C)cc2)C(=O)O)cc1 (configuration not stated)	.	.	.	.	.	.
O=C(/C=C/c1cccs1)Nc1scc(-c2ccccc2)c1C(=O)O	.	.	.	31.6µM	.	.
CCCCN(C)C(=O)c1cc2cc3ccc(OC)cc3nc2s1	.	?	.	.	?	.
O=C(Nc1cccc(Cl)c1N1CCOCC1)c1cccs1	.	?	.	.	.	.
COc1ccccc1/C=C1\C(=O)Nc2ccccc21	?	?	.	.	21µM	.
O=C(c1ccc2nc3ccccc3c(=O)n2c1)N1CCN(Cc2ccc3c(c2)OCO3)CC1	.	29µM	.	.	?	?
CCc1ccc(NC(=O)Nc2nnc(N(C)C3CCCCC3)s2)cc1	.	?	.	.	?	/
CCOc1ccc(-n2c(=O)c3c(C)c(C)sc3n(CC(=O)N(CC)Cc3ccccc3)c2=O)cc1	.	18µM	.	.	12µM	/
COc1ccc(C2CC(c3ccc4ccccc4c3)=NN2C(=O)CN2CCC(C(N)=O)CC2)cc1 (configuration not stated)	.	?	.	.	?	-82
COc1ccc2c(-c3ccccc3)cc(SCC(N)=O)nc2c1	.	.	.	.	20.6µM	.
CC(C)CCn1c(O)c(N=Nc2ccccn2)c2ccccc21	?	?	.	.	?	.
CCC1(c2ccccc2)NC(=O)N(CC(=O)Nc2cc(S(=O)(=O)N3CCCCCC3)ccc2OC)C1=O (configuration not stated)	?	16µM	.	.	21µM	.
Cc1ccc(S(=O)(=O)N2CCCC2C(=O)Nc2ccc(Br)cc2)cc1 (configuration not stated)	/	?	.	.	15µM	/
COc1cc(C=O)ccc1O	/	.	/	.	.	/
COc1cc(-c2c(-c3ccsc3)sc3ccccc23)cc(OC)c1OC	.	.	.	.	.	.
CCOC(=O)CN(c1cc([N+](=O)[O-])ccc1OC)S(C)(=O)=O	.	.	.	.	.	-60
O=S(=O)(NCCc1csc2nc(-c3ccc(F)cc3)nn12)c1ccc(Oc2ccccc2)cc1	.	15µM	.	.	21µM	/
CCc1nc2c(OCCC3CCCCC3)cccn2c1N(C=O)Cc1ccc(OC)cc1	?	?	20µM	/	?	.
COC1(C)CCC2OC2(C)CCC2C1CC2(C)C (configuration not stated)	/	.	/	.	.	/
CC1=C(C(=O)Nc2ccccc2C)C(c2ccncc2)n2nc(SCc3ccccc3)nc2N1 (configuration not stated)	.	.	.	.	.	/
O=C(c1cc2ccccc2oc1=O)N(c1ccccc1)C1C=CS(=O)(=O)C1 (configuration not stated)	.	.	.	.	.	-54
c1ccc(Nc2ncncc2-c2ccc3c(c2)OCO3)cc1	/	.	/	/	.	/
SMILES	TGFb SMAD3 inh	DT40 TDP1 CPT	HepG2 viability	TDP1 block	TDP1 cell noCPT	IL1B secr inh
CNc1cc(C)c(C#N)c2nc3ccccc3n12	.	.	.	.	.	.
CC(C)(C)c1nnc(NS(=O)(=O)c2ccccc2)s1	/	.	/	/	.	/
O=C(CCS(=O)(=O)c1ccc(Cl)cc1)N1CCN(S(=O)(=O)c2cccs2)CC1	?	.	.	.	.	.
CCCN1CCC(=O)N(C(CSc2ccc(OC)cc2)CC(C)C)CC1 (configuration not stated)	.	/	.	.	/	/
COCCNC(=O)c1cccc(NC(=O)C2=C(C)OCCS2)c1	.	.	.	/	.	.
Cc1nc([N+](=O)[O-])c(Br)n1CC(=O)c1ccc(Br)cc1	?	7.31µM	.	.	8.2µM	-84.0
CCCc1cc(N2CCN(c3ccccc3F)CC2)n2cnnc2n1	.	18.4µM	.	.	25.9µM	/
Fc1cccc(Nc2ncnc3c2cnn3-c2ccccc2)c1	?	?	.	/	16.4µM	.
CC1CCc2c(sc3[nH]c(=S)n(C)c(=O)c23)C1 (configuration not stated)	.	.	.	/	?	.
CCCNc1ccc(S(=O)(=O)N(C(C)C)C(C)C)cn1	.	.	.	.	?	.
CCNC(=O)CON=C1c2ccccc2-c2ccccc21	.	?	.	.	?	.
Cc1cccc(NC(=O)c2cc(-c3cc(C)cc(C)c3O)n[nH]2)c1	?	?	.	/	?	-54
CCOC(=O)N1CCc2c(sc(NCc3cccc(F)c3)c2C(=O)Nc2ccc(OC)cc2)C1	?	?	.	.	16µM	/
CN(C)S(=O)(=O)c1ccc(Cl)c(NC(=O)CN2CCNC(=O)C2)c1	.	.	.	.	.	.
COc1cc(-c2nc(Cn3nnc(C(=O)Nc4ccccc4C)c3C)c(C)o2)cc(OC)c1OC	?	.	.	.	?	/
Cc1nc(-c2ccccc2)sc1-c1ccc(SCC(=O)NCc2ccccc2)nn1	.	.	.	.	.	/
Cc1cc(N/N=C/c2cccc([N+](=O)[O-])c2)nc(-n2nc(C)cc2C)n1	.	4.11µM	.	.	3.66µM	.
O=C1C2ON(c3ccc(Br)cc3)C(c3cccnc3)C2C(=O)N1C1CCCCC1 (configuration not stated)	.	?	.	.	18µM	.
COc1cccc(-c2nc(CSCC(=O)N3CCc4ccccc43)c(C)o2)c1	.	.	.	.	.	.
c1ccc(Cn2nnc3c(N4CCN(Cc5ccc6c(c5)OCO6)CC4)ncnc32)cc1	.	?	.	.	?	.
NC(N)=NCCC[C@H](NC(=O)c1ccccc1)C(=O)Nc1ccc([N+](=O)[O-])cc1	/	/	/	.	/	/
COc1ccc(C(=O)NCCCNC(=O)c2cnccn2)cc1Br	.	.	.	/	.	.
CCOc1ccc(NS(=O)(=O)c2ccc3[nH]cc(C(=O)N4CCCCCC4)c(=O)c3c2)cc1	.	.	.	.	.	/
